The source made the active and inactive calls. The call rests on the fitted dose curve.
Assay: qHTS drug screen for cell cycle checkpoint inhibitors in PARPi-resistant BRCA-mutant ovarian cancer cell lines. (AID 1963452)
Conditions: PEO1/OlaR viability, CellTiter-Glo luminescence, 96 h; for Z-AUC: stronger effect = lower value
Source text: Women's Malignancies Branch, Center for Cancer Research (CCR),
National Cancer Institute (NCI), National Institutes of Health (NIH), Bethesda, MD
Poly (ADP-ribose) polymerase inhibitors (PARPis) have changed the treatment paradigm in breast cancer gene (BRCA) - mutant high-grade serous ovarian carcinoma (HGSC). However, most patients eventually develop resistance to PARPis, highlighting an unmet need for improved therapeutic strategies. Using high-throughput drug screens, we identified ataxia telangiectasia and rad3-related protein/checkpoint kinase 1 (CHK1) pathway inhibitors as cytotoxic and further validated the activity of the CHK1 inhibitor (CHK1i) prexasertib in PARPi-sensitive and -resistant BRCA-mutant HGSC cells and xenograft mouse models. CHK1i monotherapy induced DNA damage, apoptosis, and tumor size reduction. We then conducted a phase 2 study (NCT02203513) of prexasertib in patients with BRCA-mutant HGSC. The treatment was well tolerated but yielded an objective response rate of 6% (1 of 17; one partial response) in patients with previous PARPi treatment. […] BRCA reversion mutation in previously PARPi-treated BRCA-mutant patients was not associated with resistance to CHK1i.
Among others, 1082 oncology drugs, both approved and investigational, were prioritized based on their status in clinical trial development. […] Drugs with average Z-AUC values less than -1.0 in all three cell lines were classified as "hits" resulting in 151 oncology drug hits. The screen also confirmed cross-resistance between olaparib and other PARPis (rucaparib, niraparib, and talazoparib) in PARPi-resistant PEO1/OlaR and PEO4.
[1] G. L. Lin, K. M. Wilson, M. Ceribelli, B. Z. Stanton, P. J. Woo, S. Kreimer, E. Y. Qin, X. Zhang, J. Lennon, S. Nagaraja, P. J. Morris, M. Quezada, S. M. Gillespie, D. Y. Duveau, A. M. Michalowski, P. Shinn, R. Guha, M. Ferrer, C. Klumpp-Thomas, S. Michael, C. McKnight, P. Minhas, Z. Itkin, E. H. Raabe, L. Chen, R. Ghanem, A. C. Geraghty, L. Ni, K. I. Andreasson, N. A. Vitanza, K. E.Warren, C. J. Thomas, M. Monje, Therapeutic strategies for diffuse midline glioma from high-throughput combination drug screening. Sci. Transl. Med. 11, (2019).
[2] T. M. Yamamoto, A. McMellen, Z. L. Watson, J. Aguilera, R. Ferguson, E. Nurmemmedov, T. Thakar, G. L. Moldovan, H. Kim, D. M. Cittelly, A. M. Joglar, E. P. Brennecke, H. Wilson, K. Behbakht, M. J. Sikora, B. G. Bitler, Activation of Wnt signaling promotes olaparib resistant ovarian cancer. Mol. Carcinog. 58, 1770 - 1782 (2019).
PROTOCOL TABLE (as described by Inglese J, Shamu CE and Guy RK. 2007)
SEQUENCE No. (e.g., 1, 2, 3, etc.); […] (e.g., Cells, Incubation, Reagent, etc.); VALUE; DESCRIPTION.
1; Compounds; 20nL; 1536-well white tissue culture-treated plates.
2; Cells; 5 uL; PEO1, PEO4, and PEO1/OlaR cells at 600 cells per well.
3; Incubation; 96 hr; 37C, 95% humidity, 5% CO2.
4; Reagent; 3 uL; CellTiter-Glo (Promega).
5; Incubation; 15 min; room temperature.
6; Detection; Luminescence, PHERAstar (BMG Labtech) plate reader.
NOTES (numbers refer to Sequence numbers above)
1. MIPE 5.0 compounds were acoustically dispensed by Echo Acoustic Liquid Handler (Beckman Coulter Life Sciences). Each compound was plated at an 11-point concentration range with 1:3 dilution. Bortezomib, a proteasome inhibitor (final concentration, 20 uM), was used as a positive.
2. PEO1, PEO4, and PEO1/OlaR were trypsinized and dispensed in 5 uLof growth medium using a Multidrop Combi dispenser at a density of 600 cells per well to allow compounds to be present during the exponential growth phase.
3. Plates were incubated for 96 hours at standard incubator conditions and covered by a stainless steel gasketed lid to prevent evaporation.
4. Three microliters of CellTiter-Glo (Promega) were added to each well.
5. Plates were incubated at room temperature for 15 min with a stainless-steel lid in place.
6. Luminescence readings were taken using PHERAstar (BMG Labtech). […]

[1] = measured here: PEO1 parental Z-AUC
Potency means the concentration at half of the fitted maximal effect.

Compound | Potency | Z-AUC [1] | Z-AUC (measured here: PEO4 Z-AUC) | Z-AUC
CCn1cc(-c2ccnc3[nH]c(-c4cccc(CN(C)C)c4)cc23)c(-c2ccc(NC(=O)N(C)C)cc2)n1 | 2.45 µM (active) | -1.7 | -1.88 | –
O=C(NCCS(=O)(=O)c1ccc(C(F)(F)F)cn1)c1ccc(Cl)cc1 | – | 0.415 | 0.479 | 0.591 (inactive)
COc1cccc(-c2ccc(NC(=O)C3=C(C(=O)O)CCC3)c(F)c2)c1 | – | 0.433 | 0.985 | 0.233 (inactive)
CC(C)c1cc(C(=O)N2Cc3ccc(CN4CCN(C)CC4)cc3C2)c(O)cc1O | – | -0.777 | -0.0282 | -1.06 (inactive)
Cc1ccc(-c2ncn(-c3ccc(Nc4nccc(-c5cccc(N6CCOCC6)c5)n4)cc3)n2)cn1 | – | -2.09 | -1.65 | -1.4 (inactive)
Cc1cc(Nc2cc(NC(=O)c3c(Cl)cccc3Cl)ccn2)nc(N)n1 | – | -1.26 | -0.959 | -0.241 (inactive)
C[C@@]12O[C@@H](C[C@]1(O)CO)n1c3ccccc3c3c4c(c5c6ccccc6n2c5c31)CNC4=O | – | -0.538 | -0.928 | -1.24 (inactive)
CC(C)(C)c1cc(C(C)(C)C)c(NC(=O)c2c[nH]c3ccccc3c2=O)cc1O | – | 1.35 | 0.966 | 1.31 (inactive)
Cc1ccc2nc(NC(=O)CSc3nc4c(c(=O)n3-c3ccccc3)SCC4)sc2c1 | – | 1.46 | 1.44 | 1.55 (inactive)
C=CC(=O)Nc1cccc(Oc2nc(Nc3ccc(N4CCN(C)CC4)cc3)ncc2Cl)c1 | – | -0.559 | -0.604 | -0.847 (inactive)
Cn1c2ccccc2c2c3c(c4c5ccccc5n(CCC#N)c4c21)CNC3=O | – | -1.02 | -1.08 | -0.442 (inactive)
Nc1ncnc2c1c(-c1cccc(OCc3ccccc3)c1)cn2C1CC(CN2CCCC2)C1 (configuration not stated) | – | -0.783 | -1.2 | -0.938 (inactive)
CN1c2cc(O)c(N=NC(N)=O)cc2CC1S(=O)(=O)O (configuration not stated) | – | 0.677 | 1.13 | 1.01 (inactive)
CS(=O)(=O)N1CCN(Cc2cc3nc(-c4cccc5[nH]ncc45)nc(N4CCOCC4)c3s2)CC1 | – | 0.321 | 0.781 | 0.0585 (inactive)

From PubChem BioAssay (NCATS)
